Test results taken from PubChem BioAssay (Tox21).
Several values for one entry are separate records, joined by “and”; a condition that tells them apart may be missing. Equal entries are not always repeated. Inconclusive results are not listed. Some structures have more than one record in an assay (separate samples or runs), and their calls can disagree. Activity calls are given as the source filed them. Unless noted, the call rests on the fitted dose curve; in most records, active means well fitted curve in the direction sought with a large enough effect in the repeat runs; inconclusive means weak or mixed curves; inactive means no such curve, though single readings can be large; an effect the other way counts as inactive or inconclusive.

Experiments:
[1] = qHTS assay to identify small molecule agonists of H2AX (AID 1224845; active means well fitted activation curve with a large enough effect in the signal ratio in the repeat runs, not every such curve was filed as active; the % refers to the signal ratio; further: potency means the concentration at half of the fitted maximal effect)
In short: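 Phospho-H2AX Ser139 measured by HTRF (ex 320 nm; em 665 and 620 nm) after 24 hr antibody incubation. Compounds, 15 concentrations, 0.76% DMSO, were applied to CHO-K1 cells for 3hr at 37C before lysis.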

[2] = qHTS assay to identify small molecule agonists of the hypoxia (HIF-1) signaling pathway (AID 1224846; active means well fitted activation curve with a large enough effect in the signal ratio in the repeat runs, not every such curve was filed as active; the % refers to the signal ratio)
In short: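 A low-serum medium (0.5% dialyzed FBS) holding 2,000 HRE-bla ME-180 cells per well is preincubated for 5 hrs, dosed with compounds by pintool, and kept a further 17 hrs at 37C, 5% CO2 before CCF4-AM FRET detection of beta-lactamase.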

[3] = qHTS assay to identify small molecule agonists of H2AX - cell viability counter screen (AID 1224847; calls by dose curve; further: nearly all actives have a fitted effect of over 30% in size; further: potency means the concentration at half of the fitted maximal effect;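 on activity change, negative = cytotoxicity: wild-type CHO-K1 cells; top concentration of the series differs between compounds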)
In short: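 Cells plated first: CHO-K1, 1000 per well in 10% FBS medium, incubated overnight at 37C. Then 15-point compound titration added (final DMSO 0.76%) for 3 hr. Finally CellTiter-Glo added and luminescence read.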

[4] = qHTS RealTime-Glo MT Cell Viability Assay in HepG2 cells - 24 hour (AID 1224867); further: nearly all actives have a fitted effect of over 50% in size; further: potency means the concentration at half of the fitted maximal effect
In short: (§1)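 Cells + NanoLuc/prosubstrate dispensed (600 cells/well) → 5 h at 37 C/5% CO2 → compounds in DMSO transferred → 40 h incubation at 37 C, luminescence read at 0, 8, 16, 24, 32, 40 h.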

[5] = A CellTox Green Cytotoxicity Assay to monitor cytotoxicity in HEK293 cells - 0 hour (AID 1224869); further: nearly all actives have a fitted effect of over 50% in size
In short: (§2)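 Fluorescence intensity, read at 0, 8, 16, 24, 32 and 40 h of compound treatment, reflected dye binding to DNA of dead HEK293 cells; compounds (23 nL, DMSO) were added 5 h after plating cells with reagent.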

[6] = A CellTox Green Cytotoxicity Assay to monitor cytotoxicity in HEK293 cells - 40 hour (AID 1224871); further: nearly all actives have a fitted effect of over 45% in size; further: potency means the concentration at half of the fitted maximal effect
In short: as §2

[7] = qHTS RealTime-Glo MT Cell Viability Assay in HEK293 cells - 16 hour (AID 1224872); further: nearly all actives have a fitted effect of over 50% in size; further: potency means the concentration at half of the fitted maximal effect; on activity change, negative = cytotoxicity: top concentration of the series differs between compounds
In short: (§3)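 Tox21 10K qHTS, HEK293, 600 cells/well, RealTime-Glo reagent co-dispensed with cells; 5 h preincubation, compound by pintool, 37 C, luminescence at 0–40 h.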

[8] = qHTS RealTime-Glo MT Cell Viability Assay in HepG2 cells - 8 hour (AID 1224873); further: nearly all actives have a fitted effect of over 55% in size; further: potency means the concentration at half of the fitted maximal effect
In short: (§4)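 Real-time viability: cells seeded at 600 per well together with NanoLuc and cell-permeant prosubstrate, compounds added after 5 h incubation. Luminescence tracked at 0, 8, 16, 24, 32 and 40 h of exposure.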

[9] = qHTS RealTime-Glo MT Cell Viability Assay in HEK293 cells - 40 hour (AID 1224874); conditions: RealTime-Glo luminescence; max response: stronger effect = lower value; further: nearly all actives have a fitted effect of over 50% in size; further: potency means the concentration at half of the fitted maximal effect
In short: (§5)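 Viable HEK293 cells reduce a cell-permeant prosubstrate; the product diffuses out and is consumed by NanoLuc in the medium to give light. Compounds went in after a 5 h incubation and plates were read over the treatment course.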

[10] = A CellTox Green Cytotoxicity Assay to monitor cytotoxicity in HEK293 cells - 24 hour (AID 1224875); further: nearly all actives have a fitted effect of over 45% in size; further: potency means the concentration at half of the fitted maximal effect
In short: as §2

[11] = A CellTox Green Cytotoxicity Assay to monitor cytotoxicity in HepG2 cells - 16 hour (AID 1224876); further: nearly all actives have a fitted effect of over 45% in size; further: potency means the concentration at half of the fitted maximal effect
In short: (§6)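 Using 1536-well format, dye-containing HepG2 suspension was seeded, allowed 5 h at 37 C/5% CO2, dosed by pintool with compounds, positive and negative controls, and imaged for fluorescence across 40 h.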

[12] = qHTS RealTime-Glo MT Cell Viability Assay in HepG2 cells - 32 hour (AID 1224877); further: nearly all actives have a fitted effect of over 55% in size; further: potency means the concentration at half of the fitted maximal effect
In short: as §1

[13] = A CellTox Green Cytotoxicity Assay to monitor cytotoxicity in HepG2 cells - 24 hour (AID 1224878); further: nearly all actives have a fitted effect of over 45% in size; further: potency means the concentration at half of the fitted maximal effect
In short: as §6

[14] = A CellTox Green Cytotoxicity Assay to monitor cytotoxicity in HepG2 cells - 40 hour (AID 1224879); further: nearly all actives have a fitted effect of over 40% in size; further: potency means the concentration at half of the fitted maximal effect
In short: as §6

[15] = qHTS RealTime-Glo MT Cell Viability Assay in HEK293 cells - 0 hour (AID 1224880)
In short: as §5

[16] = A CellTox Green Cytotoxicity Assay to monitor cytotoxicity in HEK293 cells - 32 hour (AID 1224881); further: nearly all actives have a fitted effect of over 40% in size; further: potency means the concentration at half of the fitted maximal effect
In short: as §2

[17] = qHTS RealTime-Glo MT Cell Viability Assay in HepG2 cells - 40 hour (AID 1224870); further: nearly all actives have a fitted effect of over 50% in size
In short: as §4

[18] = qHTS assay to identify small molecule antagonists of the estrogen related receptor (ERR) signaling pathway from Tox21 library (AID 1224848); further: nearly all actives have a fitted effect of over 50% in size; further: potency means the concentration at half of the fitted maximal effect
In short: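 Reading was by luminescence 30 min after ONE-Glo addition. Before that, ERR cells at 2,000 per well had rested 6 h at 37 C/5% CO2 and then received pin-tooled compounds in DMSO for 18 h at 37 C.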

[19] = qHTS assay to identify small molecule agonists of the estrogen related receptor (ERR) signaling pathway from Tox21 library (AID 1224849; calls by dose curve; further: nearly all actives have a fitted effect of over 15% in size); conditions: ERR reporter cell line, ONE-Glo luciferase, 18 h; at 92.4 µM (top of the series) unless noted
In short: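 Screening used an NTP-provided ERR luciferase cell line. Compounds in DMSO were added 6 h after seeding and left 18 h at 37 C before a 30 min ONE-Glo step and luminescence reading.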

[20] = qHTS RealTime-Glo MT Cell Viability Assay in HEK293 cells - 32 hour (AID 1224868); further: nearly all actives have a fitted effect of over 50% in size; further: potency means the concentration at half of the fitted maximal effect
In short: as §3
On the % scale 0 is the no-effect control and ±100 the full control effect.

CC(=O)[O-].[Tl+]
inactive: Potency [1] | outcome [2] | Potency [3] | Potency [4] | Potency [5] | Potency [6] | Potency [7] | Potency [8] | Potency [10] | Potency [11] | Potency [12] | Potency [13] | Potency [14] | Potency [15] | Potency [16]
active: Potency [9] 27.7 µM

CN(C)[C@@H]1C(=O)C(C(N)=O)=C(O)[C@@]2(O)C(=O)C3=C(O)c4c(O)ccc(Cl)c4[C@@](C)(O)[C@H]3C[C@@H]12
inactive: Potency [1] | outcome [2] | Potency [3] | Potency [4] | Potency [5] | Potency [17] | Potency [6] | Potency [7] | Potency [8] | Potency [11] | Potency [12] | Potency [14] | Potency [15] | Potency [16]

NC(=O)c1ccc(N)nc1
inactive: Potency [1] | outcome [2] | Potency [3] | Potency [4] | Potency [5] | Potency [17] | Potency [6] | Potency [7] | Potency [8] | Potency [10] | Potency [11] | Potency [12] | Potency [14] | Potency [15] | Potency [16]

CC(C)CC(C)(c1ccc(O)cc1)c1ccc(O)cc1
43.8 µM (active) and inactive: Potency [7]
54.6 µM (active) and inactive: Potency [18]
inactive: Potency [1] | activity change, positive = activation [19] -67.3% and -18.5% | Potency [5] | Potency [17] | Potency [15]
active: Potency [3] 101 µM and 89.8 µM | Potency [20] 39 µM | Potency [9] 27.6 µM | Potency [11] 43.8 µM | Potency [14] 43.8 µM | Potency [16] 49.1 µM

Cc1cc(N=Nc2ccccc2C)ccc1N
inactive: Potency [1] | Potency [18] | Potency [5] | Potency [17] | Potency [11] | Potency [12] | Potency [13] | Potency [15]
active: Potency [3] 113 µM and 89.8 µM | activity change, positive = activation [19] 34.9% and 43.7% | Potency [20] 21.9 µM | Potency [6] 49 µM | Potency [7] 21.9 µM and 19.5 µM | Potency [14] 21.9 µM and 19.5 µM

CC(C)CCCCCCCOP(=O)(Oc1ccccc1)Oc1ccccc1
inactive: Potency [1] | outcome [2] | activity change, positive = activation [19] -16.8% | Potency [4] | Potency [5] | Potency [17] | Potency [6] | Potency [8] | max response [9] -33.6% | Potency [10] | Potency [11] | Potency [13] | Potency [14] | Potency [15] | Potency [16]

FC(F)(F)c1cccc(C2=CCN(CCc3ccc4ccccc4c3)CC2)c1
inactive: Potency [1] | outcome [2] | Potency [18] | activity change, positive = activation [19] -0.643% [at 42.5 µM] | Potency [4] | Potency [20] | Potency [5] | Potency [6] | Potency [7] | Potency [8] | max response [9] 2.33% | Potency [10] | Potency [11] | Potency [12] | Potency [13] | Potency [14] | Potency [15] | Potency [16]

[Cl][Sn]([c]1ccccc1)([c]1ccccc1)[c]1ccccc1
inactive: activity change, positive = activation [19] -65.5% [at 19 µM] | cytotoxicity [5] -13.5% [at 15.8 µM] | activity change, negative = cytotoxicity [15] 1.26% [at 15.8 µM]
active: Potency [1] 0.677 µM | Potency [3] 1.52 µM | Potency [18] 580 nM | Potency [4] 2.61 µM | Potency [20] 0.262 µM | Potency [6] 1.65 µM | Potency [7] 0.293 µM | Potency [8] 7.37 µM | Potency [9] 0.233 µM | Potency [10] 1.85 µM | Potency [11] 3.29 µM | Potency [12] 2.61 µM | Potency [13] 2.61 µM | Potency [14] 2.61 µM | Potency [16] 1.65 µM

COP(=O)(OC)SCn1c(=O)oc2cc(Cl)cnc21
active: Potency [14] 49 µM
inactive: Potency [1] | outcome [2] | activity change, positive = activation [19] -27.7% | Potency [4] | Potency [5] | Potency [17] | Potency [8] | Potency [10] | Potency [11] | Potency [12] | Potency [15] | Potency [16]

C[C@@H]1O[C@@H](O[C@@H]2C=C3CC[C@@H]4[C@H](CC[C@]5(C)[C@@H](c6ccc(=O)oc6)CC[C@]45O)[C@@]3(C)CC2)[C@H](O)[C@H](O)[C@H]1O
inactive: Potency [1] | outcome [2] | activity change, positive = activation [19] -58.9% [at 42.5 µM] | Potency [4] | Potency [5] | Potency [17] | Potency [6] | Potency [8] | Potency [10] | Potency [11] | Potency [12] | Potency [13] | Potency [14] | Potency [15] | Potency [16]
active: Potency [18] 33.5 nM | Potency [20] 0.0213 µM | Potency [9] 0.019 µM

CC1CCC(C(C)C)C(OC(=O)c2ccccc2N)C1 (stereo unspecified)
inactive: activity change, positive = activation [19] -55.4% | Potency [4] | Potency [5] | Potency [17] | Potency [8] | Potency [11] | Potency [12] | Potency [15]
active: Potency [1] 88.5 µM | Potency [3] 88.5 µM | Potency [18] 53700 nM | Potency [20] 38.4 µM | Potency [6] 27.2 µM | Potency [7] 34.2 µM | Potency [9] 34.2 µM | Potency [16] 38.4 µM

N#Cc1c(-c2ccc(Cl)cc2)[nH]c(C(F)(F)F)c1Br
inactive: Potency [1] | activity change, positive = activation [19] -60.7% | Potency [4] | Potency [5] | Potency [17] | Potency [10] | Potency [11] | Potency [15]
active: Potency [3] 2.84 µM | Potency [18] 344 nM | Potency [20] 1.55 µM | Potency [6] 49 µM | Potency [7] 6.92 µM | Potency [9] 1.23 µM | Potency [16] 49 µM

CCOC(=O)c1ccccc1S(=O)(=O)NC(=O)Nc1nc(Cl)cc(OC)n1
active: Potency [16] 54.9 µM
inactive: Potency [1] | outcome [2] | Potency [3] | Potency [4] | Potency [17] | Potency [8] | Potency [11] | Potency [12] | Potency [13] | Potency [14]
